Measurements published in PubChem BioAssay AID1159580 (chemical genetic matrix, 2015).
Where “and” joins values, the source holds several entries; their conditions need not be identical. Equal values may be shown once. About 2,000 (36%) of roughly 5,500 compounds were called active. Roughly 18% stayed inconclusive and do not appear here. Cut-off read from the data, not from the text of the source: active = normalized growth mostly below about 0.91 (no sharp cut-off); inconclusive = no clear call, values can overlap the other calls; inactive = mostly above about 0.92. Some of the results follow.

Experiment: chemical genetic growth profiling, strain panel (AID 1159580);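 note: tested at 20 µM; growth read once vehicle control cultures reached saturation at 30 °C; 1 = growth at the plate median or of vehicle wells; lower values mean less growth of the strain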
Conditions: S. cerevisiae deletion strains, growth OD

Measured: normalized growth

COc1cc(C(=O)N2CCOCC2)cc(OC)c1OC
active: locus YCL029C, strain bik1, stronger effect = lower value 0.726 | locus YDL192W, strain arf1, stronger effect = lower value 0.101 | locus YDR101C, strain arx1, stronger effect = lower value 0.494 | locus YDR318W, strain mcm21, stronger effect = lower value 0.0684 | locus YDR388W, stronger effect = lower value 0.0657 | locus YDR502C, strain sam2, stronger effect = lower value 0.111 | locus YER110C, stronger effect = lower value 0.264 | locus YGL078C, strain dbp3, stronger effect = lower value 0.138 | locus YGL086W, strain mad1, stronger effect = lower value 0.0586 | locus YGR135W, strain pre9, stronger effect = lower value 0.0725 | locus YGR252W, strain gcn5, stronger effect = lower value 0.211 | locus YHR079C, strain IRE1 (second series), stronger effect = lower value 0.578 | locus YHR094C, strain hxt1, stronger effect = lower value 0.127 | locus YHR200W, strain rpn10, stronger effect = lower value 0.122 | locus YIL125W, strain kgd1, stronger effect = lower value 0.198 | locus YIR030C, strain dcg1, stronger effect = lower value 0.292 | locus YJL168C, strain set2, stronger effect = lower value 0.202
inactive: locus YAL013W, strain DEP1, stronger effect = lower value 1.01 | locus YAL021C, strain ccr4, stronger effect = lower value 1.01 | locus YAL026C, strain drs2, stronger effect = lower value 0.974 | locus YAL030W, strain snc1, stronger effect = lower value 0.984 | locus YBL061C, strain skt5, stronger effect = lower value 0.967 | locus YBR009C, strain hhf1, stronger effect = lower value 1.01 | locus YBR021W, strain FUR4, stronger effect = lower value 0.997 | locus YBR023C, strain chs3, stronger effect = lower value 0.971 | locus YBR171W, strain sec66, stronger effect = lower value 0.972 | locus YBR229C, strain ROT2, stronger effect = lower value 1.01 | locus YBR231C, strain swc5, stronger effect = lower value 0.983 | locus YBR279W, strain paf1, stronger effect = lower value 0.983 | locus YCL011C, strain gbp2, stronger effect = lower value 0.993 | locus YCL016C, strain dcc1, stronger effect = lower value 1 | locus YCL061C, strain MRC1, stronger effect = lower value 0.978 | locus YCL069W, strain vba3, stronger effect = lower value 0.972 | locus YCR088W, strain abp1, stronger effect = lower value 0.978 | locus YDL005C, strain med2, stronger effect = lower value 0.969 | locus YDL035C, strain GPR1, stronger effect = lower value 1.02 | locus YDL040C, strain nat1, stronger effect = lower value 0.974 | locus YDL074C, strain BRE1, stronger effect = lower value 1.01 | locus YDL101C, strain DUN1, stronger effect = lower value 1.02 | locus YDL134C, strain PPH21, stronger effect = lower value 1.01 | locus YDL185W, strain tfp1, stronger effect = lower value 1.01 | locus YDR001C, strain nth1, stronger effect = lower value 0.98 | locus YDR069C, strain doa4, stronger effect = lower value 0.992 | locus YDR137W, strain rgp1, stronger effect = lower value 0.989 | locus YDR150W, strain NUM1, stronger effect = lower value 1.02 | locus YDR159W, strain sac3, stronger effect = lower value 0.961 | locus YDR162C, strain NBP2, stronger effect = lower value 1 | locus YDR195W, strain ref2 0.937 | locus YDR297W, strain sur2, stronger effect = lower value 0.999 | locus YDR334W, strain swr1, stronger effect = lower value 0.966 | locus YDR335W, strain msn5, stronger effect = lower value 0.979 | locus YDR392W, strain spt3, stronger effect = lower value 1.02 | locus YEL003W, strain gim4, stronger effect = lower value 0.985 | locus YEL037C, strain rad23, stronger effect = lower value 0.988 | locus YEL061C, strain CIN8 (second series), stronger effect = lower value 0.964 | locus YEL061C, strain CIN8, stronger effect = lower value 1 | locus YER015W, strain faa2, stronger effect = lower value 0.989 | locus YER016W, strain bim1, stronger effect = lower value 0.987 | locus YER111C, strain swi4, stronger effect = lower value 0.945 | locus YER155C, strain BEM2 (second series), stronger effect = lower value 0.994 | locus YER155C, strain BEM2, stronger effect = lower value 1.01 | locus YER167W, strain BCK2, stronger effect = lower value 1.02 | locus YFR010W, strain ubp6, stronger effect = lower value 0.962 | locus YGL167C, strain pmr1, stronger effect = lower value 0.971 | locus YGL173C, strain kem1, stronger effect = lower value 0.985 | locus YGL227W, strain vid30, stronger effect = lower value 0.978 | locus YGL240W, strain doc1, stronger effect = lower value 0.991 | locus YGL248W, strain PDE1, stronger effect = lower value 1.01 | locus YGL253W, strain hxk2, stronger effect = lower value 0.97 | locus YGR078C, strain PAC10, stronger effect = lower value 1 | locus YGR229C, strain SMI1, stronger effect = lower value 1.01 | locus YHR013C, strain ard1, stronger effect = lower value 0.997 | locus YHR027C, strain rpn1, stronger effect = lower value 0.995 | locus YHR030C, strain SLT2, stronger effect = lower value 1.01 | locus YHR079C, strain IRE1, stronger effect = lower value 1.04 | locus YHR129C, strain ARP1, stronger effect = lower value 0.998 | locus YHR142W, strain chs7, stronger effect = lower value 0.982 | locus YIL066C, strain RNR3, stronger effect = lower value 1.02 | locus YIL073C, strain SPO22, stronger effect = lower value 1.09 | locus YJL092W, strain hpr5, stronger effect = lower value 0.972 | locus YJL095W, strain BCK1 (second series), stronger effect = lower value 0.979 | locus YJL095W, strain BCK1, stronger effect = lower value 0.991 and 0.987 | locus YJL115W, strain asf1, stronger effect = lower value 0.987 | locus YJL129C, strain trk1, stronger effect = lower value 0.958 | locus YJL134W, strain LCB3, stronger effect = lower value 1.01 | locus YJL154C, strain vps35, stronger effect = lower value 0.974 | locus YJL164C, strain tpk1, stronger effect = lower value 0.999 | locus YJL166W, strain qcr8, stronger effect = lower value 1.02 | locus YJL187C, strain SWE1 (second series), stronger effect = lower value 1.01 | locus YJR043C, strain POL32, stronger effect = lower value 1.02 | locus YJR066W, strain TOR1, stronger effect = lower value 0.984
